These results are taken from PubChem BioAssay (Tox21).

SMILES strings stand for the structures. Inconclusive results are not listed. Values without a mark were called inactive. Calls come from the whole dose curve; as a rule, active = well fitted cell-killing curve with a large enough effect in the repeat runs (not every such curve was filed as active); inconclusive = weak or mixed curves, or effect the other way; inactive = no such curve, though single readings can be large or run the other way.
% is set by controls: 0 for no effect and ±100 for the full control effect.

The nature of this experiment: qHTS assay to identify small molecule antagonists of the estrogen related receptor signaling pathway with the pleiotropic PPARgamma coactivator (PGC) from Tox21 10K library - cell viability counter screen (AID 1224840). Note: nearly all actives have a fitted effect of over 40% in size. Conditions: PGC/ERR reporter cells viability, CellTiter-Fluor, 17.5 h; series mostly up to 92.4 µM; viability change, negative = cytotoxic: at the top concentration. The source says: National Center for Advancing Translational Sciences [NCATS]
NIH Chemical Genomics Center [NCGC]
U.S. Environmental Protection Agency [EPA]
National Institutes of Environmental Health Sciences [NIEHS]
National Toxicology Program [NTP]
U.S. Food and Drug Administration [FDA]
Estrogen related receptors (ERRs), the first orphan nuclear receptors discovered, play an important role in the control of cellular energy metabolism. ERRs are required for high-energy production in response to the environmental challenges. The pleiotropic PPARgamma coactivator (PGC) is a major partner of ERR and a key regulator in energy homeostasis. Together they have been implicated in the etiology of metabolic disorders such as Type 2 diabetes and metabolic syndrome. ERR-alpha was also identified as an adverse marker for breast cancer progression; ERR-alpha-positive tumors have a poor prognosis. To screen and to identify environmental compounds that perturb the ERR and PGC/ERR signaling pathways could provide valuable information for potential therapeutic or preventive measures in the treatment of metabolic disease. To differentiate true PGC/ERR antagonists or agonist from cytotoxic substances, the assay is multiplexed with cell viability assay.
Tox21 Assay Protocol Summary:
The PGC/ERR cells were dispensed at 2,000 cells/5 ul/well in 1536-well white plates using a Multidrop dispenser. After the assay plates were incubated at a 37 C/5% CO2 incubator for 6 hours, 23 nL of compounds dissolved in DMSO, positive and negative controls or DMSO only was transferred to the assay plate by a pin tool. The plates were incubated at 37 C for 17.5 hours. 1 ul/well of CellTiter-Fluor reagent was added into the assay plates using a Flying Reagent Dispenser. After 30-minute incubation at 37 C/5% CO2, the fluorescence intensity in the plates was measured using a ViewLux plate reader.
In the case of `CCNC(=O)NCCCOc1cccc(CN2CCCCC2)c1`, the “viability change, negative = cytotoxic” value is -0.442% [at 42.5 µM].

Turning to `CNCc1ccccc1`, the “viability change, negative = cytotoxic” value was 2.03% [at 42.5 µM].

In the case of `Nc1cc(C(=O)O)ccc1Cl`, the “viability change, negative = cytotoxic” value is 10.6%.

In the case of `COCCOCCOCCOC`, the “viability change, negative = cytotoxic” value is 2.42%.

In the case of `CN(C1CCCCC1)S(=O)(=O)c1ccccc1N`, the “viability change, negative = cytotoxic” value is -10.5%.

`O=C(/C=C/c1ccccc1)NCCO`: the “viability change, negative = cytotoxic” value is -1.34% [at 42.5 µM].

Turning to `Cn1c(=O)c2c(ncn2CC2OCCO2)n(C)c1=O`, the “viability change, negative = cytotoxic” value is 18.8% [at 42.5 µM].

Consider `CCCCC[Si](OCC)(OCC)OCC`, for which the “viability change, negative = cytotoxic” value is 0.3%.

`CCCCCCCCCCCCC`: the “viability change, negative = cytotoxic” value is 9.14%.

For `C1CCN2C[C@@H]3C[C@@H](CN4CCCC[C@@H]34)[C@H]2C1`, the “viability change, negative = cytotoxic” value is 1.53% [at 42.5 µM].

Take `Cc1ccccc1N1CCN(CCc2nnc3n2CCCC3)CC1`: the “viability change, negative = cytotoxic” value was 2.67% [at 42.5 µM].

Turning to `O=C(CN1CCN(Cc2ccc3c(c2)OCO3)CC1)N1c2ccccc2Sc2ccccc21`, the “viability change, negative = cytotoxic” value was -1.55% [at 42.5 µM].

Take `Cc1c(C(C)C)c(=O)n(-c2ccccc2)n1C`: the “viability change, negative = cytotoxic” value was -1.25% [at 42.5 µM].

Turning to `O=C1OC(=O)c2ccccc21`, the “viability change, negative = cytotoxic” value was 8.85%.

Consider `OCCCCCCCl`, for which the “viability change, negative = cytotoxic” value is -0.714%.

As to `O=C(O)c1c(Cl)ccc(Cl)c1Cl`, the “viability change, negative = cytotoxic” value is 0.195%.

On to `COc1cc(C=O)ccc1OC(=O)C(C)C`, for which the “viability change, negative = cytotoxic” value was 0.958%.

Take `Cc1ccc(S(=O)(=O)NC(=O)NC2CCCCCCC2)cc1`: the “viability change, negative = cytotoxic” value is 4.8% [at 42.5 µM].

As for `CCCCCCCCCCCCOC(C)=O`, the “viability change, negative = cytotoxic” value is -1.91%.

In the case of `C[Si]1(C)N[Si](C)(C)N[Si](C)(C)N1`, the “viability change, negative = cytotoxic” value is -1.09%.

For the compound `COc1ccc(/C=N/NC(=O)c2ccncc2)cc1OC`, the “viability change, negative = cytotoxic” value was 5.96% [at 42.5 µM].

In the case of `CC1(N)CCC(C(C)(C)N)CC1` (stereo not given), the “viability change, negative = cytotoxic” value was -0.878%.

Consider `Nc1cc(Cl)cc(S(=O)(=O)O)c1O`, for which the “viability change, negative = cytotoxic” value is 0.967%.

As for `CCNC(=O)/C=C/c1cccc(Br)c1`, the “viability change, negative = cytotoxic” value is 4.41% [at 42.5 µM].

Consider `CC(C)(CO)[C@@H](O)C(=O)NCCCO`, for which the “viability change, negative = cytotoxic” value was 12.4% [at 42.5 µM].

Take `CCC(=O)OCCC(C)CCC=C(C)C` (stereo not given): the “viability change, negative = cytotoxic” value is -0.221%.

With `FC(F)(F)/C(=N\OCC1OCCO1)c1ccc(Cl)cc1`, the “viability change, negative = cytotoxic” value was 3.19%.

`CC(C)(C)NCCO`: the “viability change, negative = cytotoxic” value was 2.14%.

For the compound `Cc1cccc(C(=O)O)c1[N+](=O)[O-]`, the “viability change, negative = cytotoxic” value was 1.06%.

Consider `C=COCCOCCOC=C`, for which the “viability change, negative = cytotoxic” value was 0.169%.

For the compound `CC(C)C(=O)c1ccccc1`, the “viability change, negative = cytotoxic” value was -0.373%.

Consider `O=C(O)CCNC(=O)c1ccccc1`, for which the “viability change, negative = cytotoxic” value was 0.671% [at 42.5 µM].

In the case of `CO[Si](CCCCl)(OC)OC`, the “viability change, negative = cytotoxic” value was -7.64%.

As for `Nc1ccc(/C=C/c2ccc(N)cc2S(=O)(=O)O)c(S(=O)(=O)O)c1`, the viability change, negative = cytotoxic is 2.38% [at 0.349 µM].

Consider `C[C@H](CCC(=O)NCC(=O)O)[C@H]1CC[C@H]2[C@@H]3[C@H](O)C[C@@H]4C[C@H](O)CC[C@]4(C)[C@H]3C[C@H](O)[C@]12C`, for which the “viability change, negative = cytotoxic” value was -1.65%.

On to `CCOC(=O)CC(CC(=O)OCC)(OC(C)=O)C(=O)OCC`, for which the “viability change, negative = cytotoxic” value was -2.1%.

As to `Nc1c(NC/C=C\COc2cc(CN3CCCCC3)ccn2)c(=O)c1=O`, the viability change, negative = cytotoxic is 8.26% [at 19 µM].

For the compound `Nc1ccc(C(=O)OCC(O)CO)cc1` (stereo not given), the “viability change, negative = cytotoxic” value was 3.87% [at 42.5 µM].

For `CC(C)C(=O)Nc1cccc(C(F)(F)F)c1`, the “viability change, negative = cytotoxic” value is -3.89% [at 42.5 µM].

Regarding `COC(=O)CCC(=O)O`, the “viability change, negative = cytotoxic” value is 4.36%.
